19 compounds from PubChem BioAssay can be followed below.

Unmarked numbers belong to inactive results. For some assays here: Measured potencies and affinities stand elsewhere. The source made the active and inactive calls. Unless noted, the rule behind the calls is not given here.

The nature of test [1]: antimalarial activity against Dd2 strain (AID 2302;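 active = growth inhibition above 50% at the single 2 µM test dose, taken to imply half-maximal potency below 2 µM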;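 note: 0% = DMSO untreated growth and 100% = chloroquine plus artemisinin killed control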). As to conditions: P. falciparum Dd2 in RBCs, LDH growth readout, 72 h; at 2 µM; hits give high values.
Test [2] is described as follows: human hepatoma cell viability loss – ATP luminescence, cytotoxicity control for P. falciparum antimalarial project, primary screen (AID 2303;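 active = inhibition above 50%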;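 note: 0% = DMSO wells and 100% = digitonin-killed cells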). As to conditions: HepG2 viability, 24-48 h, at 10 µM, hits give high values.
In test [3] the target is L-lactate dehydrogenase (Plasmodium falciparum (isolate CDC / Honduras)) (UniProt Q27743). The experiment in a line: PfLDH activity inhibition – cell lysate, 3D7 strain, counter-screen for P. falciparum growth inhibition project (AID 2304).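 Note: 0% = vehicle and 100% = reference inhibitor.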 The conditions noted are these: P. falciparum 3D7 crude extract, LDH APAD/NBT absorbance; at 2 µM; hits give high values. (Counterscreens check selectivity or assay interference.)
Chain of L-lactate dehydrogenase (Plasmodium falciparum (isolate CDC / Honduras)) (Q27743 whole entry, looked up): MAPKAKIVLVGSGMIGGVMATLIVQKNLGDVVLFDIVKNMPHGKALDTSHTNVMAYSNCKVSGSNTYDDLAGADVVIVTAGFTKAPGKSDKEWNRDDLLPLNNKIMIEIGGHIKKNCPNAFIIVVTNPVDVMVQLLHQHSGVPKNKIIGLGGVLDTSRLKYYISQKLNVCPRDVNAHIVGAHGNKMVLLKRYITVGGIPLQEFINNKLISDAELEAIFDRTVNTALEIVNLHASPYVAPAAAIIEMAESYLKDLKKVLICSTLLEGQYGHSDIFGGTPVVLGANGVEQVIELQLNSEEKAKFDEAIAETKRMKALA

Test [4] is described as follows: inhibition of 3D7 malaria parasite growth – strain 3D7 (AID 2306).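 Note: 0% = DMSO wells and 100% = chloroquine plus artemisinin control wells.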 The conditions noted are these: P. falciparum 3D7 erythrocytic growth, LDH absorbance, 72 h; at 2 µM; hits give high values.
Test [5] concerns the target Calcium-dependent protein kinase 1 (Plasmodium falciparum (isolate 3D7)) (UniProt P62344). Nature of the test: PfCDPK1 kinase inhibitors, biochemical, TCAMS library (AID 1159585; cut-off not given, nearly all actives have IC50 up to about 0.98 µM;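 note: inhibitors leave more ATP so luminescence rises with inhibition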). The conditions noted are these: recombinant PfCDPK1, Kinase-Glo ATP depletion luminescence. (In general: In Kinase-Glo more light means more ATP remaining.)
The target of test [6] is Plasmodium falciparum protein kinase 6 (PK6, PF3D7_1337100) (UniProt Q8IDW1). The experiment in a line: PfPK6 kinase inhibitors, biochemical, TCAMS library (AID 1159586). The conditions noted are these: recombinant PfPK6, Kinase-Glo ATP depletion luminescence.
Chain of Plasmodium falciparum protein kinase 6 (PK6, PF3D7_1337100) (Q8IDW1 1-305): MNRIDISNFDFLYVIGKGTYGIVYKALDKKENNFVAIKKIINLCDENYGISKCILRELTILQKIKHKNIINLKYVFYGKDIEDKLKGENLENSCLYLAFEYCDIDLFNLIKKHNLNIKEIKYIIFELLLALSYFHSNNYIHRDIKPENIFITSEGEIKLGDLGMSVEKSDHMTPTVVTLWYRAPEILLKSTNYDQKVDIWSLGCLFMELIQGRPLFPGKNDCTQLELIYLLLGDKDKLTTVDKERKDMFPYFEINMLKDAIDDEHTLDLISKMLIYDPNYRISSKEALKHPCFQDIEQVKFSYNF
In test [7] the target is Protein kinase 7 (PK7), Plasmodium falciparum 3D7 (PF3D7_0213400) (UniProt Q7YTF7). Nature of the test: inhibition of Plasmodium PK7 catalytic activity – biochemical, TCAMS antimalarial set, Kinase-Glo luminescence (AID 1159587). As to conditions: recombinant PfPK7, Kinase-Glo ATP depletion luminescence.
Chain of Protein kinase 7 (PK7), Plasmodium falciparum 3D7 (PF3D7_0213400) (Q7YTF7 1-343): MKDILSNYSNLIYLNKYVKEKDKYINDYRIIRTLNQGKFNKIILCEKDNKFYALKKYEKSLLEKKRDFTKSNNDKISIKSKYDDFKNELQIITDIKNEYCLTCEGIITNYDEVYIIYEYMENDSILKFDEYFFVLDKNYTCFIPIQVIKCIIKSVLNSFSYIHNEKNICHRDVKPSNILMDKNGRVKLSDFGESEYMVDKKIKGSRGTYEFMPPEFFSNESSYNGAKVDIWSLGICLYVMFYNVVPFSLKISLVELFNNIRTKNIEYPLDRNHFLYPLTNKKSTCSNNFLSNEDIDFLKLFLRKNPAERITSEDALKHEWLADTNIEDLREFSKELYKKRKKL
Test [8] deals with Calcium-dependent protein kinase 4 (Plasmodium falciparum (isolate 3D7)) (UniProt Q8IBS5). Nature of the test: PfCDPK4 kinase inhibitors, biochemical, TCAMS library (AID 1159588; cut-off not given, nearly all actives have IC50 up to about 0.91 µM). As to conditions: recombinant PfCDPK4, Kinase-Glo ATP depletion luminescence.
Chain of Calcium-dependent protein kinase 4 (Plasmodium falciparum (isolate 3D7)) (Q8IBS5 whole entry, looked up): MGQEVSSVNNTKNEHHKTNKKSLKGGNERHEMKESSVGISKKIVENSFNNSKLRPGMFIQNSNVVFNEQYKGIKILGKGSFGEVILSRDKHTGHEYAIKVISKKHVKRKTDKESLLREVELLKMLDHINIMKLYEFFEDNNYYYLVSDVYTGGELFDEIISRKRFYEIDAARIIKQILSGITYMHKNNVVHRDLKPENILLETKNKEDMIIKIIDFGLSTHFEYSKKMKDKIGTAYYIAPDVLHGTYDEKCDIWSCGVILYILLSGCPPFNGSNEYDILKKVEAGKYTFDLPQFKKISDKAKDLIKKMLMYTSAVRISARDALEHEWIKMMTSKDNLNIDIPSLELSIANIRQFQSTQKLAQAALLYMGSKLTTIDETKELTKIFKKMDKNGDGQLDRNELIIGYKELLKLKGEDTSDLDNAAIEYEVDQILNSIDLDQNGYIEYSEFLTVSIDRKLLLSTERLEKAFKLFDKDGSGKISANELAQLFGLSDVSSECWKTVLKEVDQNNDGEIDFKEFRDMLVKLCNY

Chain of Calcium-dependent protein kinase 1 (Plasmodium falciparum (isolate 3D7)) (P62344 whole entry, looked up): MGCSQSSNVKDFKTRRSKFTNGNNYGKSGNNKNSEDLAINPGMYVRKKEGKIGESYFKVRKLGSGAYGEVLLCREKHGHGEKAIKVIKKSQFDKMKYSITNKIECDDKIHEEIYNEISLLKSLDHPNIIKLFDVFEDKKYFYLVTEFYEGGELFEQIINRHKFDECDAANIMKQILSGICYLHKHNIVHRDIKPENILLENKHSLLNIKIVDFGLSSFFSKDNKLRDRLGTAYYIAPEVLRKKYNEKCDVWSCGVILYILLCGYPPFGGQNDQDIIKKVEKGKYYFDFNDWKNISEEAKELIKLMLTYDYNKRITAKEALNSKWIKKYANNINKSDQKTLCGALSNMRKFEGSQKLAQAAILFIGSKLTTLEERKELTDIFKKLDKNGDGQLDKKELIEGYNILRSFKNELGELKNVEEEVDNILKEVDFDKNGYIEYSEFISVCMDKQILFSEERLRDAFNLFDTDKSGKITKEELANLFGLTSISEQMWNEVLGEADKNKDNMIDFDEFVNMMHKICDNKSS

As a reminder, the inhibition is the relative decrease from the control value, in per cent. For `CCNc1cc(C(=O)N[C@@H](Cc2ccccc2)[C@H](O)CNC(C)Cc2cccc(Cl)c2)cc(N2CCCCS2(=O)=O)c1` (some centres not stated), the growth inhibition in test [1] is 77% (active); in test [4], 98% (active). In addition, the inhibition in test [2] was -6%; in test [3], 1%. In addition, the result in test [5], in test [6], in test [7] and in test [8] was inactive.

For `CN1CCN(c2cccc(-c3nnc(-c4ccc(OCC(=O)NCc5ccc(C(F)(F)F)cc5)c([N+](=O)[O-])c4)o3)c2)CC1`, the growth inhibition in test [1] was 44%; in test [4], 90% (active). In addition, the inhibition in test [2] was 35%; in test [3], -4%. Moreover, the result in test [5], in test [6], in test [7] and in test [8] was inactive.

Turning to `Cc1cccc2[nH]c(-c3ccc(-c4ccc(CN5CCC(CCN6CCCCC6)CC5)cc4)cc3)nc12`, the growth inhibition in test [1] and in test [4] was 100% (active) throughout. The inhibition in test [2] is 99% (active); in test [3], 6%. Moreover, the outcome in test [5], in test [6], in test [7] and in test [8] was inactive.

Turning to `CS(=O)(=O)CCNCc1ccc(-c2ccc3c(Nc4ccc(F)cc4Cl)ccnc3c2)o1`, the growth inhibition in test [1] was 98% (active); in test [4] it was 100% (active). Besides, the inhibition in test [2] is 29%; in test [3] it was 0%. Also, the result in test [5], in test [6], in test [7] and in test [8] was inactive.

Regarding `COc1cc(Cl)c(C)cc1-n1cc(C(=O)c2cc(Br)ccc2O)cc(C#N)c1=O`, the growth inhibition is 35% in test [1] and 95% (active) in test [4]. The inhibition in test [2] was 3%; in test [3], -3%. The result in test [5], in test [6], in test [7] and in test [8] was inactive.

On to `CCCCOc1ccc(CNCCCCCCNCc2ccc(OCCCC)c3ccccc23)c2ccccc12`, for which the growth inhibition in test [1] is 49%; in test [4] it was 81% (active). The inhibition is 100% (active) in test [2] and 2% in test [3]. Also, the result in test [5], in test [6], in test [7] and in test [8] was inactive.

Turning to `COc1cccc(C(O)CNc2ccnc(Nc3cccc(-c4csc(C)n4)c3)n2)c1` (configuration not stated), the values for the growth inhibition in test [1] and in test [4] were 73% (active) and 99% (active), respectively. In addition, the values for the inhibition in test [2] and in test [3] were 38% and -8%, respectively. For the same compound, the result in test [5], in test [6], in test [7] and in test [8] was inactive.

Consider `CCC(C)CN1CCN(c2ccc(NC(=O)c3cccs3)cc2)CC1C` (configuration not stated), for which the growth inhibition in test [1] and in test [4] was 94% (active) in each case. The inhibition is -3% in test [2] and 1% in test [3]. The result in test [5], in test [6], in test [7] and in test [8] was inactive.

For the compound `Cc1cc(=O)c(-c2cccc(Oc3ccc(Cl)cc3)c2)c(C)[nH]1`, the growth inhibition in test [1] is 95% (active); in test [4], 96% (active). For the same compound, the inhibition in test [2] is -2%; in test [3], -4%. The result in test [5], in test [6], in test [7] and in test [8] was inactive.

As for `COc1ccc2nccc(NN=Cc3cccc(C)n3)c2c1`, the growth inhibition is 99% (active) in test [1] and 100% (active) in test [4]. Besides, the inhibition was 16% in test [2] and 3% in test [3]. For the same compound, the outcome in test [5], in test [6], in test [7] and in test [8] was inactive.

With `Cc1cccc(C(=O)Nc2ccnc(N3CCC(N(C)Cc4ccccc4)CC3)c2)c1`, the results for the growth inhibition in test [1] and in test [4] were 2% and 93% (active), respectively. The inhibition was 12% in test [2] and -1% in test [3]. For the same compound, the outcome in test [5], in test [6], in test [7] and in test [8] was inactive.

Consider `CC(=O)Nc1ccc(S(=O)(=O)Nc2c(C)cc(Cc3cnc(N)nc3N)cc2C)cc1`, for which the growth inhibition is -1% in test [1] and 94% (active) in test [4]. Also, the inhibition in test [2] was 6%; in test [3], 5%. In addition, the outcome in test [5], in test [6], in test [7] and in test [8] was inactive.

Turning to `CC(C)(C)c1nn(-c2ccccc2)c2[nH]c(=O)c(CNCc3ccccc3)cc12`, the growth inhibition is 91% (active) in test [1] and 90% (active) in test [4]. The figures for the inhibition in test [2] and in test [3] were 5% and 2%, respectively. Also, the result in test [5], in test [6], in test [7] and in test [8] was inactive.

Regarding `Cc1cc(N(C)C)nc(Nc2ccc(NS(=O)(=O)c3ccccc3)cc2)n1`, the figures for the growth inhibition in test [1] and in test [4] were 11% and 92% (active), respectively. The inhibition in test [2] was -3%; in test [3] it was -1%. The result in test [5], in test [6], in test [7] and in test [8] was inactive.

`NC(=O)c1cccc(C(=O)Nc2ccc(-c3cccc(-c4nc5ccc(C(F)(F)F)cc5[nH]4)c3)cc2)c1`: the growth inhibition is 86% (active) in test [1] and 100% (active) in test [4]. The figures for the inhibition in test [2] and in test [3] were 74% (active) and -2%, respectively. Besides, the result in test [5], in test [6], in test [7] and in test [8] was inactive.

Consider `CCC(=O)OC(CCN(CC)CC)(c1ccccc1)c1ccccc1`, for which the growth inhibition in test [1] is 6%; in test [4], 98% (active). The inhibition in test [2] was 30%; in test [3] it was 4%. Further, the result in test [5], in test [6], in test [7] and in test [8] was inactive.

`CC(=O)Nc1ccc(S(=O)(=O)Nc2ccc(Nc3nc(C)cc(N4CCCCC4)n3)cc2)cc1`: the growth inhibition in test [1] was 54% (active); in test [4] it was 89% (active). For the same compound, the inhibition in test [2] was 23%; in test [3], 0%. The result in test [5], in test [6], in test [7] and in test [8] was inactive.

Regarding `Fc1cccc(C=NNc2ccnc3cc(Cl)ccc23)c1`, the growth inhibition in test [1] is 91% (active); in test [4] it was 99% (active). For the same compound, the inhibition in test [2] was 6%; in test [3], -7%. The outcome in test [5], in test [6], in test [7] and in test [8] was inactive.

Regarding `CCN(CCCN1CCCCC1)c1cc(C)nc(Nc2ccc(Cl)c(C(F)(F)F)c2)n1`, the growth inhibition is 55% (active) in test [1] and 96% (active) in test [4]. Also, the figures for the inhibition in test [2] and in test [3] were 43% and 2%, respectively. Moreover, the result in test [5], in test [6], in test [7] and in test [8] was inactive.
